Data: PubChem BioAssay AID493194 (Broad Institute, 2011)
Potency and affinity values are given separately. Inconclusive results are not listed. Calls of active or inactive are those of the source.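 How the source made its calls: active means a valid curve of falling signal whose half-effect concentration is at most ten times the top tested dose; inconclusive means flat curve at 30 to 70% inhibition, or poor fit; inactive means signal rise, flat within 30%, or potency beyond limit.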

Biological target: Scavenger receptor class B member 1 (Mus musculus) (UniProt Q61009)
Experiment: mouse SR-BI DiI-HDL uptake blockers – ldlA[mSR-BI] cells, fluorescence, cherry pick, dose response (AID 493194);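 further: CHO cells lacking LDL receptor and overexpressing mouse SR-BI; cellular uptake of fluorescently labeled HDL measured as cell fluorescence; 0% = median of neutral control wells and -100% = median of positive control wells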
Details: CHO ldlA[mSR-BI] DiI-HDL uptake fluorescence, 3 h; series mostly up to 35 µM; activity change, negative = inhibition: at the top concentration

Chain of Scavenger receptor class B member 1 (Mus musculus) (Q61009 whole entry, looked up): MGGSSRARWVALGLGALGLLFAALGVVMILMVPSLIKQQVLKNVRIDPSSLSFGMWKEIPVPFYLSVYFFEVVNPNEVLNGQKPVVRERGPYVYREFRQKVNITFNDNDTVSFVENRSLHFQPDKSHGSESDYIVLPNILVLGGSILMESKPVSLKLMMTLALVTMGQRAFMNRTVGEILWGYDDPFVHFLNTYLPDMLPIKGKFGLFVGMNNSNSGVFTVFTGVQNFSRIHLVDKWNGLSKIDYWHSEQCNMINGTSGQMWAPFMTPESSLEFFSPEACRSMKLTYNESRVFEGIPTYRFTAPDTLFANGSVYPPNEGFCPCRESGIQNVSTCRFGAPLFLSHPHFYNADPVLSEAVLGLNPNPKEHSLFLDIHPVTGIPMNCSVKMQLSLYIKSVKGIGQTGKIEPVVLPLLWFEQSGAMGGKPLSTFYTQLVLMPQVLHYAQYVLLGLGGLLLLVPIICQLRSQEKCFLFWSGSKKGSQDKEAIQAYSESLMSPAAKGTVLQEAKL

Activity change, negative = inhibition, inactive:
COc1ccc(OC)c(CCNC(=O)c2ccc3c(c2)N(Cc2ccccc2)CCS3)c1 62.2%, COc1ccc(COC(=O)c2ccc(Br)c(S(=O)(=O)N3CCOCC3)c2)cc1F -34.5%, CNc1nc(-c2ccc3c(c2)CCN3C(=O)c2ccc(F)cc2)cs1 -14.7%, O=C(Nc1cccc(NC(=O)c2ccccc2[N+](=O)[O-])c1)c1ccccc1Cl -0.244%, O=C(C[C@H]1C/C=C\CCC(=O)OC[C@H]2CCCN2C1=O)NCCO 127%, C=CCN(CC=C)C(=O)COn1nnc2ccc(S(=O)(=O)N3CCOCC3)cc21 -32.2%, CC(C)CN(CC(C)C)C(=O)COn1nnc2ccc(S(=O)(=O)N3CCOCC3)cc21 -17.4%, COc1ccc(OC)c2[nH]c(C(=O)N3CCC(C(=O)O)CC3)cc12 -3.01%, CN(C(=O)COn1nnc2ccc(S(=O)(=O)N3CCOCC3)cc21)c1ccccc1 -9.75%, CC(C)C(=O)Nc1sc2c(c1-c1nc3ccccc3[nH]1)CCCC2 -24.5%, Cc1ccc(OCC(=O)NNC(=O)C2CCN(c3ncnc4sc(C)c(C)c34)CC2)cc1 -32.4%, O=C(NC1CC1)c1ccc(CN(c2ccccc2)S(=O)(=O)c2ccccc2)cc1 -29.2%, CC(C)C(=O)N1CCc2cc(-c3csc(N)n3)ccc21 -22.1%, COC(=O)c1cnc(Oc2ccc(NC(=O)NC(=O)c3c(OC)cccc3OC)cc2)cc1C(F)(F)F -25.2%, Cc1cc(C)c(C)c(S(=O)(=O)N2CCN(CC(=O)NC(=O)NCc3ccccc3)CC2)c1C -0.05%, COc1ccc(-c2nnn(CC(=O)N(CC(=O)NC3CCCC3)c3cccc(C)c3)n2)cc1OC -20.7%
